# Data published in the supplement of paper PMC10849652.
# The full data set covers some 8,800 targets. This sample favours those with a hit. About 0.5% of all pairs of compound and target were hits. A number with no mark means an inactive call.
# Legend:
# Experiment in all cases: log2 fold change, soluble protein after heating vs DMSO (PISA); higher = thermal stabilisation; K562 lysate, 10 uM; active = over 0.2 and 3.5 SD of the protein, either way, in both replicates (recomputed)
# nilotinib = compound: Cc1cn(-c2cc(NC(=O)c3ccc(C)c(Nc4nccc(-c5cccnc5)n4)c3)cc(C(F)(F)F)c2)cn1 [nilotinib]
# In short: (§1)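 K562 pellets were dounce-homogenised in PBS pH 7.4 with 1 mM MgCl2, and the crude extract at 1 mg/mL protein was treated with 10 μM compound for 30 min. Aliquots were heated for 3 min across 48°C-58°C, pooled, and brought to 0.5% NP-40 at 4°C; soluble protein was the supernatant after 21,000xg for 90 min. Soluble protein was quantified by TMTpro 16plex LC-MS/MS with channel sums equalised, and reported as log2 fold change in thermal stability against DMSO controls, with values from duplicates.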
# [1] = compound: Cc1nc(Nc2n[nH]c3c2CN(C(=O)N[C@H](CN(C)C)c2ccccc2)C3(C)C)c2sccc2n1
# In short: as §1
# dasatinib = compound: Cc1nc(Nc2ncc(C(=O)Nc3c(C)cccc3Cl)s2)cc(N2CCN(CCO)CC2)n1 [dasatinib]
# In short: as §1
# [2] = compound: Cc1ncc(-c2ccnc(Nc3ccc(S(C)(=O)=O)cc3)n2)n1C(C)C
# In short: as §1
# [3] = compound: Cn1cc(-c2ccc3c(c2)CCN3C(=O)Cc2cccc(C(F)(F)F)c2)c2c(N)ncnc21
# In short: as §1
# quisinostat = compound: Cn1cc(CNCC2CCN(c3ncc(C(=O)NO)cn3)CC2)c2ccccc21 [quisinostat]
# In short: as §1
# tipifarnib = compound: Cn1cncc1[C@@](N)(c1ccc(Cl)cc1)c1ccc2c(c1)c(-c1cccc(Cl)c1)cc(=O)n2C [tipifarnib]
# In short: as §1
# [4] = compound: NC(=O)Nc1cc(-c2cccc(F)c2)sc1C(=O)N[C@H]1CCCNC1
# In short: as §1
# [5] = compound: NC(=O)c1cnc(N[C@@H]2CCCC[C@@H]2N)nc1Nc1cccc(-n2nccn2)c1
# In short: as §1
# [6] = compound: NC1(c2ccc(-c3nc4ccn5c(=O)[nH]nc5c4cc3-c3ccccc3)cc2)CCC1
# In short: as §1
# UniProt P27816, sequence (P27816 whole entry, looked up): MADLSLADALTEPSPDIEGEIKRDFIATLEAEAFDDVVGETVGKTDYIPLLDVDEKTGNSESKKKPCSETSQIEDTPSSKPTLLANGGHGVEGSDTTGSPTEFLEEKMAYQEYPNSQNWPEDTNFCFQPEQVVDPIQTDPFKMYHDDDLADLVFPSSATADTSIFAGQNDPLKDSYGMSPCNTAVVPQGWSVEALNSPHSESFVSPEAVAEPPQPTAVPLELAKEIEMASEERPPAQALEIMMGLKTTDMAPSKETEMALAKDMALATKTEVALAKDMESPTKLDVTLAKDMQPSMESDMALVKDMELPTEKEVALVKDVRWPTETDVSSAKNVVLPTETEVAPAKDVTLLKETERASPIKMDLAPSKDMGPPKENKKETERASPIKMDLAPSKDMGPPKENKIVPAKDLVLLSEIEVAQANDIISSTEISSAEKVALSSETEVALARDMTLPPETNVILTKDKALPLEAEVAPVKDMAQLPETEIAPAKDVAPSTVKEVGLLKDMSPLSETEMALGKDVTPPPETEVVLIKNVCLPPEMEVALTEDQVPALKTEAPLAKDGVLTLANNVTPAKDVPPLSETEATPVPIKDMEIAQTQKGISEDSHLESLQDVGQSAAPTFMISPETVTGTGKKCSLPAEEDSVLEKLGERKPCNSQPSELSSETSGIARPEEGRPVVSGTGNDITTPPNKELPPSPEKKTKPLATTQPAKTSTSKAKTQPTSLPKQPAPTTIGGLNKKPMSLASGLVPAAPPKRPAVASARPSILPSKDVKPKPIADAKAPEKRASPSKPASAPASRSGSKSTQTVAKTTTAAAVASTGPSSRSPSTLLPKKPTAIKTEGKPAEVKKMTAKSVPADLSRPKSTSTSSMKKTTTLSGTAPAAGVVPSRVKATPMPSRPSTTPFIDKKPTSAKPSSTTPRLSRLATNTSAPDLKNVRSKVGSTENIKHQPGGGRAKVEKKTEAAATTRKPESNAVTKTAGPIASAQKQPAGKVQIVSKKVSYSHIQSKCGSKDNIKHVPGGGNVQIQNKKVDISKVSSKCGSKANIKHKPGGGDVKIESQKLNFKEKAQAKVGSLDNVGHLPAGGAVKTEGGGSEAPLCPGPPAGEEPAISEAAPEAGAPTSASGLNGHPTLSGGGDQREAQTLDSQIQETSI
# UniProt P49916, sequence (P49916 whole entry, looked up): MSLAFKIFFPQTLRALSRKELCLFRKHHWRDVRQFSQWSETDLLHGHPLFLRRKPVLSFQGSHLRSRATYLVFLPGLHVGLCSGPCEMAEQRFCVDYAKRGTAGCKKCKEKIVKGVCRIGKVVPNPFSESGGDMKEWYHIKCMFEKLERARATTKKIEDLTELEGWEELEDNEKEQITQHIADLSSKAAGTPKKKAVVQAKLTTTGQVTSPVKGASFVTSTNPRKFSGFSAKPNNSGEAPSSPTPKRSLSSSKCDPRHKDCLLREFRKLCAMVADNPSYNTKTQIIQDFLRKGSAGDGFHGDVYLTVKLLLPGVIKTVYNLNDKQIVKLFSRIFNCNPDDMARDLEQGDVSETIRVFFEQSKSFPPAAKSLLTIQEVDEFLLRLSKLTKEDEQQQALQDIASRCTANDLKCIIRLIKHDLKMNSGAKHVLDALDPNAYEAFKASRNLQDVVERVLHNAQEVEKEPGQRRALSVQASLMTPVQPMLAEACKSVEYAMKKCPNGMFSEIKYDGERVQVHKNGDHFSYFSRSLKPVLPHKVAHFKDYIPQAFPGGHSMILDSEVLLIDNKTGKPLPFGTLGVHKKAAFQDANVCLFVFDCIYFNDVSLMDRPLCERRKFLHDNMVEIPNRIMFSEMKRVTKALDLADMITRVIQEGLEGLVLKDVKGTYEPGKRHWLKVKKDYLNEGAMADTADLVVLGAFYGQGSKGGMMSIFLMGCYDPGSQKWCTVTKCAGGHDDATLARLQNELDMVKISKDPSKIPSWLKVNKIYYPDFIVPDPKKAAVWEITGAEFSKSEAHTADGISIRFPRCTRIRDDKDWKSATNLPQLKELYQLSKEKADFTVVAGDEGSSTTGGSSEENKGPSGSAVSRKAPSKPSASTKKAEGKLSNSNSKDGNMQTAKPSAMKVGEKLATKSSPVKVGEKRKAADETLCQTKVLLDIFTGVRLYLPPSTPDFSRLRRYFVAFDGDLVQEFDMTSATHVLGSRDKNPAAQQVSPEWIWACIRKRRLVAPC
# UniProt Q9UMN6, sequence (Q9UMN6 whole entry, looked up): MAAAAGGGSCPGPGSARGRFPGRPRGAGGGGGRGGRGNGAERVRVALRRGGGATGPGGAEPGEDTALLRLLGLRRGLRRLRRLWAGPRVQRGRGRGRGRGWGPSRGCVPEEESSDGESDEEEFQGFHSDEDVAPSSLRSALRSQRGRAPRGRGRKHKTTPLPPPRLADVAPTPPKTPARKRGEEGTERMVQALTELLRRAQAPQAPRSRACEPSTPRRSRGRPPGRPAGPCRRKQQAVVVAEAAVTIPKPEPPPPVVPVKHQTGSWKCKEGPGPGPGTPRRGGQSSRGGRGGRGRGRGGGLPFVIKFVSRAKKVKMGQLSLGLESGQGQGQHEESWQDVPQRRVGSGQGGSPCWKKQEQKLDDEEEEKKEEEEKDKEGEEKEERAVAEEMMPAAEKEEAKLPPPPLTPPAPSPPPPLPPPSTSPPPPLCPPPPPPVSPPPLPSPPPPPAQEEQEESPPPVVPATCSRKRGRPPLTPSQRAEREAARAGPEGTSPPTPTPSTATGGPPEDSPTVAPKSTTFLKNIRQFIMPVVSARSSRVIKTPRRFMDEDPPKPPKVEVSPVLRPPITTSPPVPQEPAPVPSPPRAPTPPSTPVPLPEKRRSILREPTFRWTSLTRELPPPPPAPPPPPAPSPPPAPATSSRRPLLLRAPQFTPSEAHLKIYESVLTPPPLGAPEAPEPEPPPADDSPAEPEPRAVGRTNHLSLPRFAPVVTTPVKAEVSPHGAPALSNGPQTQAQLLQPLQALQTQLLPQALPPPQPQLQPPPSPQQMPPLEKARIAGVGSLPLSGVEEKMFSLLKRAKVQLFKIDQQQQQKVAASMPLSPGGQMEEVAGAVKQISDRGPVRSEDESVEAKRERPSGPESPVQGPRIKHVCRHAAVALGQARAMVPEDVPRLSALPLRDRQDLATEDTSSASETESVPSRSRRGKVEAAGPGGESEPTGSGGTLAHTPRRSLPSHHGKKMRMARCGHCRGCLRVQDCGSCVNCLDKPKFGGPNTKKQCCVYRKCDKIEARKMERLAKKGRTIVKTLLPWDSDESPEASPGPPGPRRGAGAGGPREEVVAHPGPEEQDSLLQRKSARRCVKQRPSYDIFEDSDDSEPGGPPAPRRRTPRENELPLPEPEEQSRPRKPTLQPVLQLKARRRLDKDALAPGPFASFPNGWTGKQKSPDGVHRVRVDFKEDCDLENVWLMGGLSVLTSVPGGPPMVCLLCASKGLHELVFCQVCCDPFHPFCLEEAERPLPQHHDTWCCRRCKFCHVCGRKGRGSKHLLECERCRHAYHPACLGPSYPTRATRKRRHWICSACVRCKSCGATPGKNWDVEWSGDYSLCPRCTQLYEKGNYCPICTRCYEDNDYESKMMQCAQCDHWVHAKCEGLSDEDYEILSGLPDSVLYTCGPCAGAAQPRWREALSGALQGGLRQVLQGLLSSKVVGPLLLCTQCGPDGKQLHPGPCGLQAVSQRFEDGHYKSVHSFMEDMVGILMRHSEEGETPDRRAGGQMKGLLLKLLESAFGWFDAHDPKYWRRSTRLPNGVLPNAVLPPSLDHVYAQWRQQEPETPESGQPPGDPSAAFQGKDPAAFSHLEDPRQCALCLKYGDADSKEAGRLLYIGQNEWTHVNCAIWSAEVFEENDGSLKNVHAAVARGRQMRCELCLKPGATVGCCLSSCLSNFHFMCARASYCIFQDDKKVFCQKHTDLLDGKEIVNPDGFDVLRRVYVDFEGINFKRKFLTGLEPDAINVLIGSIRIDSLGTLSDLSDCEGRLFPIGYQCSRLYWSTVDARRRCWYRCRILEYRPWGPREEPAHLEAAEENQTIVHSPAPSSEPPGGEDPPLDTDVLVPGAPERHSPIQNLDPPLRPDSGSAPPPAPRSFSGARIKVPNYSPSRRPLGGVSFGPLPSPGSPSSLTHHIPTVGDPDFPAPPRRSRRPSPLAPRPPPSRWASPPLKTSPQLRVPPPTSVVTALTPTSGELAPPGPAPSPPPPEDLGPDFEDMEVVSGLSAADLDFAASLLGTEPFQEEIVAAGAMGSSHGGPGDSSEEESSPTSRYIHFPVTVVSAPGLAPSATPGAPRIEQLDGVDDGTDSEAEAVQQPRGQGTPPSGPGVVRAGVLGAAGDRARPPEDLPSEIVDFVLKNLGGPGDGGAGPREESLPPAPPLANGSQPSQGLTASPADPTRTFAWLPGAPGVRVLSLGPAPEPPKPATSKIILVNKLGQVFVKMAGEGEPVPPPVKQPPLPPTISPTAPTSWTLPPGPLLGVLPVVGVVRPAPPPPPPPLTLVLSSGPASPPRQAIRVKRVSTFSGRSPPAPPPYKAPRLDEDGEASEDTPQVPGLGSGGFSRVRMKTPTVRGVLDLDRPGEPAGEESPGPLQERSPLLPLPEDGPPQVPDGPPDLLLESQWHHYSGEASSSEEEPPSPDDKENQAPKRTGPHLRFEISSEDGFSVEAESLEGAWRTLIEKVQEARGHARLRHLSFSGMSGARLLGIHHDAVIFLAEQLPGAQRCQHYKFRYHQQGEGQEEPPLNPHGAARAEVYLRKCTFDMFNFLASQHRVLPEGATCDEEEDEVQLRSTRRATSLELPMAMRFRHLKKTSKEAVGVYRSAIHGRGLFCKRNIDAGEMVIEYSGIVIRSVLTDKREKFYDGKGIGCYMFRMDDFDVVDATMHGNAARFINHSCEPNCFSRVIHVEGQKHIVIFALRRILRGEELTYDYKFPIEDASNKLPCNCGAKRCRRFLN
# UniProt Q16553, sequence (Q16553 whole entry, looked up): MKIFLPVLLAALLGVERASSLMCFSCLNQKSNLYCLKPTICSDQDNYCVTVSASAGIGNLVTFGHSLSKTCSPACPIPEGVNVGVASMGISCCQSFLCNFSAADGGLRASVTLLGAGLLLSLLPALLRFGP
Target,log2 fold change (nilotinib),log2 fold change [1],log2 fold change (dasatinib),log2 fold change [2],log2 fold change [3],log2 fold change (quisinostat),log2 fold change (tipifarnib),log2 fold change [4],log2 fold change [5],log2 fold change [6]
MITD1 (UniProt Q8WV92),-0.022,0.089,0.011,-0.09,0.027,0.027,0.022,0.03,0.07,-0.047
KLC4 isoform 3 (UniProt Q9NSK0),-0.023,0.047,-0.013,0.089,0.048,-0.018,-0.015,0.01,0.021,-0.003
MED14 (UniProt O60244),0.027,-0.013,-0.012,-0.015,0.011,-0.021,-0.013,0.011,0.015,0.047
MARK1 (UniProt Q9P0L2),0.035,-0.113,-0.123,-0.019,0.003,0.092,0.023,-0.083,-0.03,-0.072
LRIF1 (UniProt Q5T3J3),-0.147,0.086,0.047,0.022,-0.011,0,0.057,-0.008,-0.163,-0.056
MAP4 isoform 5 (UniProt P27816),-0.168,-0.029,-0.371,0.291,0.029,-0.036,-0.101,0.03,-0.02,-0.213
KIF3C (UniProt O14782),-0.038,-0.117,0.026,0.191,0.062,-0.204,-0.187,0.043,-0.194,0.145
MAST2 (UniProt Q6P0Q8),–,–,0.049,–,0.044,-0.024,–,0.047,-0.005,-0.036
MAPK12 (UniProt P53778),0.082,0.048,-0.057,0.085,0.375 (active),0.051,-0.005,-0.015,–,-0.044
MANEA (UniProt Q5SRI9),–,–,-0.003,–,0.046,0.046,–,0.05,0.01,-0.044
MAPKAPK2 (UniProt P49137),0.032,0.068,-0.043,-0.008,0,0.01,0.032,0.148,0.022,0.008
LRRC9 (UniProt Q6ZRR7),–,–,–,–,–,-0.171,–,-0.038,–,–
LRP1 (UniProt Q07954),–,–,–,–,–,-0.936 (active),–,0.114,0.122,–
KRI1 (UniProt Q8N9T8),-0.099,0.02,-0.025,0,-0.014,-0.125,-0.073,-0.006,–,0.06
LIG3 (UniProt P49916),0.012,0.002,-0.011,-0.019,0.046,-0.024,-0.004,0.059,0.008,0.011
MEX3A (UniProt A1L020),0.026,-0.069,-0.029,-0.137,-0.084,–,0.211,–,–,–
KMT2B (UniProt Q9UMN6),–,–,0.013,–,0.108,0.346,–,-0.047,–,0.122
MRC2 (UniProt Q9UBG0),-0.001,-0.055,-0.201,0.26,0.073,-0.056,0.083,0.144,–,0.068
MAP3K6 (UniProt O95382),0.122,-0.023,–,0.006,–,–,-0.011,–,–,–
LSM11 (UniProt P83369),–,–,0.266,–,-0.049,-0.114,–,0.049,–,-0.037

Target,log2 fold change (nilotinib),log2 fold change [1],log2 fold change (dasatinib),log2 fold change [2],log2 fold change [3],log2 fold change (quisinostat),log2 fold change (tipifarnib),log2 fold change [4],log2 fold change [5],log2 fold change [6]
MDM2 isoform 11 (UniProt Q00987),–,–,–,–,–,-0.2,–,-0.077,–,-0.195
MBTPS1 (UniProt Q14703),–,–,0.106,–,-0.101,-0.053,–,0.026,–,-0.045
MAPK3 (UniProt H0YEX6),-0.522,0.646,–,0.12,–,–,0.097,–,–,–
LBR (UniProt Q14739),-0.026,0.015,-0.04,-0.004,0.003,0.065,-0.03,-0.048,0.006,0.08
LEPROT (UniProt O15243),–,–,–,–,–,-0.089,–,0.092,-0.147,0.024
KIF26A (UniProt Q9ULI4),0.035,-0.013,0.003,0.01,0.014,-0.092,0.226,-0.078,–,-0.091
KIFC3 isoform 6 (UniProt Q9BVG8),–,–,-0.055,–,-0.146,-0.189,–,0.079,–,-0.213
MPP5 (UniProt Q8N3R9),0.015,-0.013,0.028,-0.069,0.009,-0.052,0.142,0.002,–,-0.053
MARF1 (UniProt Q9Y4F3),-0.064,0.024,-0.031,0.031,-0.03,-0.053,-0.062,0.088,–,-0.035
LRRC7 (UniProt Q96NW7),–,–,0.059,–,-0.043,0.128,–,-0.009,0.069,–
KLC1 isoform 10 (UniProt Q07866),–,–,–,–,–,–,–,–,–,-0.159
MRPL22 (UniProt Q9NWU5),0.04,0.017,–,0.03,–,0.025,-0.003,-0.001,-0.073,0.081
LY6E (UniProt Q16553),-0.141,0.031,–,0.056,–,–,0.033,–,0.08,–
KIF21A (UniProt H0YI78),0.067,-0.005,0.044,0.143,0.055,–,-0.069,–,0.104,0.082
LYN isoform 2 (UniProt P07948),0.125,0.143,0.438,0.257,0.061,-0.111,-0.615,0.748,–,-0.053
MOCS3 (UniProt O95396),-0.008,-0.054,-0.056,0.056,-0.049,-0.219,0.045,-0.054,–,-0.03
MAP4K4 isoform 6 (UniProt O95819),–,–,-0.01,–,0.115,–,–,–,0.021,0.083
MAP4K2 (UniProt Q12851),–,–,0.511,–,0.123,-0.193,–,0.965 (active),0.159,-0.062
MDM1 (UniProt Q8TC05),-0.073,-0.008,0.015,-0.149,0.056,–,0.006,–,-0.005,0.061
MAPKAP1 (UniProt Q9BPZ7),0.105,-0.118,-0.085,0.083,-0.003,-0.087,-0.056,0.042,–,-0.093
